Source: PubChem BioAssay (NCI)
Where “and” joins values, the source holds several entries; their conditions need not be identical. Equal values may be shown once. Compounds without any hit were thinned out: in the full panel of roughly 83,000, 20% have a hit.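 A percent growth of 40 corresponds to 60% growth inhibition; 0 means no net growth; -100 means all cells died. Active threshold: below 10.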 Values without a mark were called inactive. Calls of active or inactive are those of the source.

Tested on: MDA-MB-468 breast
Assay: NCI-60 one-dose screen, 48 h (100 = growth as untreated, 0 = no growth, -100 = all killed)
Settings: 10 µM unless noted

SMILES | growth
CCOC(=O)C1=C(c2ccccc2)N=C2N(c3ccccc3)N=C(C(C)=O)N2C1c1ccc(F)cc1 (stereo unspecified) | 93.2%
CC(=C(c1ccc(OCCN2CCCCC2)cc1)c1ccc(OCCN2CCCCC2)cc1)c1ccc(Cl)cc1 | -79.6% (active)
O=C(O)c1cn(C2CC2)c2cc(N3CCN(C(=O)CN4C(=O)CSC4=O)CC3)c(F)cc2c1=O | 96.4%
C=C1C(=O)O[C@H]2[C@H]1CC/C(COC(=O)C(=O)c1c[nH]c3ccc(OC)cc13)=C\CC[C@@]1(C)O[C@@H]21 | -67.5% (active)
CCC(C)Oc1cc(/C=N/NC(=O)c2cnn3c2NC(c2ccccc2)C3)ccc1OC (stereo unspecified) | 19.1%
CSc1nc2sc3cc(Cl)c(Cl)cc3n2c(=N)c1C#N | 72.6%
COc1ccc(NC(=O)Nc2ccc(OCCCCCC(=O)NO)cc2)cc1 | 93.1%
O=C(O)c1ccc(=O)[nH]n1 | 123%
Oc1c(C(c2ccc(F)cc2)N2CCCCC2)ccc2cncnc12 (stereo unspecified) | -2.7% (active)
CCCCCCCCCC(=O)NC(C)(C)C(=O)N1CCC[C@H]1C(=O)N[C@@H](CC(C)C)C(=O)N[C@@](C)(CC)C(=O)N[C@@H](CCC(N)=O)C(=O)N[C@H](CCC(N)=O)C(=O)NC(C)(C)C(=O)NC(C)(C)C(=O)N[C@@H](CCC(N)=O)C(=O)N[C@H](CC(C)C)C(=O)N[C@H](CO)CC(C)C | -94.3% (active) and -88.5% (active)
Cn1c2ccc(Br)cc2c2c3c(c4c5cc(F)ccc5oc4c21)C(=O)N(O)C3=O | 108%
